FLuc modulator: firefly luciferase modulation, counter-screen for miR-21 project | P08659 | purified FLuc, Km substrates, luminescence inhibition | Potency, µM (titrated, usually from 57.5 µM), usual class: inhibitors | 360,000 tested, 6.9% active | AID 588342; note: nearly all actives have a fitted effect of over 55% in size
Target sequence (P08659 whole entry, looked up): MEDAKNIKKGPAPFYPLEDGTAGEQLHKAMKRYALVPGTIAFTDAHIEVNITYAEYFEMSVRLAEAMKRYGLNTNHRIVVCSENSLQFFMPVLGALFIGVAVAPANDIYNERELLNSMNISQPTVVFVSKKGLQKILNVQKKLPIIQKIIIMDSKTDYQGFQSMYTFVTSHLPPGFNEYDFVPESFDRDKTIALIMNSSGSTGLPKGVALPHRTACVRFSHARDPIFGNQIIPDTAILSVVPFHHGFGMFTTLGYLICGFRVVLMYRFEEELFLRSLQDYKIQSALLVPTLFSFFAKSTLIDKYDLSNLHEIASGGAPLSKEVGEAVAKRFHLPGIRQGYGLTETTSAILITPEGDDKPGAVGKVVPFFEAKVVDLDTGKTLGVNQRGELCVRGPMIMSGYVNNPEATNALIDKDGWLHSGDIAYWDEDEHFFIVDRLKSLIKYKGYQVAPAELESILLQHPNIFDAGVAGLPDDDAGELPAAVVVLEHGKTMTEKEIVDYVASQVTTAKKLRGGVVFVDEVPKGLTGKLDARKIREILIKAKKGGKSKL
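Biochemical qHTS of compounds, final roughly 60 µM downward over six points, against 10 nM purified firefly luciferase using Km concentrations of substrates (10 uM D-luciferin, 10 uM ATP) in Tris acetate pH 7.5 buffer; luminescence output.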
NPC1 promoter act: NPC1 promoter activation | Huh7 NPC1 promoter luciferase reporter, 24 h | Potency, µM (highest dose often 9.22 µM), actives largely listed as activators | 320,000 tested, 2.4% active; note: nearly all actives have a fitted effect of over 60% in size
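Readout is luciferase luminescence, reflecting NPC1 promoter activation in stably transfected Huh7 cells after 24 h compound exposure at 37 °C in reduced-serum medium with 10% FBS.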
SMN2 splice enh: enhancers of SMN2 splice variant expression | Potency, µM (series often up to 46.1 µM), hits mostly activators | HEK293 SMN2-luciferase splicing reporter, luminescence, 30-36 h | 210,000 tested, 2.8% active; note: nearly all actives have a fitted effect of over 55% in size
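qHTS luciferase splicing reporter: luminescence rises when SMN2 exon 7 is included in transfected HEK293 cells. Compound exposure lasted 30-36 h at 37C, with 4.5 mM final sodium butyrate as control, followed by a ONE-Glo read.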
Rab9 prom act: Rab9 promoter activation. Huh7 Rab9 promoter-luciferase reporter, luminescence, 24 h. Potency, µM (series often up to 9.22 µM), usual class: activators. 320,000 tested, 2.8% active; note: nearly all actives have a fitted effect of over 60% in size
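Using Huh7 cells stably transfected with Rab9 promoter–luciferase, compounds were incubated 24 h at 37 °C, 5% CO2; luciferase luminescence was read 10 min after reagent addition.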
ELG1 genotoxic: inducers of genotoxicity in HEK293T ELG1-luciferase cells. Potency, µM (top dose mostly 46 µM), actives largely listed as activators. HEK293T ELG1-luciferase reporter, luminescence, 16 h. 330,000 tested, 1.3% active; note: nearly all actives have a fitted effect of over 60% in size
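Screening used a luciferase reporter fused to human ELG1 in HEK293T cells. Luminescence was read on a CCD plate imager after 16 hr exposure and 30 min ONE-Glo incubation.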
ELG1 repair inh: inhibitors of ELG1-dependent DNA repair in HEK293T cells; Potency, µM (highest dose often 46.1 µM), hits mostly inhibitors; 330,000 tested, 2.3% active; HEK293T ELG1-luciferase reporter, luminescence, 16 h; DNA damage induced by 5-fluorouridine; note: nearly all actives have a fitted effect of over 55% in size
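Step one: seed 2,000 cells per well. Step two: pin-transfer compound or DMSO alongside 5-fluorouridine. Step three: incubate 16 hr, 37 °C, 5% CO2. Step four: add ONE-Glo, wait 30 min, read luminescence.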
Hits are given with their value; n = inactive; u = inconclusive; x = not tested or not shown; [ ] = another dose, or the depositor's remark. This is a sample that favours compounds with a hit; in the whole collection about 9.2% have one here. Calls come from the whole dose curve; as a rule, active = well fitted curve in the direction sought with a large enough effect; inconclusive = small, poorly fitted or top-dose-only effect, or another doubt; inactive = no such curve, though single readings can be large; an effect the other way counts as inactive or inconclusive.

SMILES	FLuc modulator	NPC1 promoter act	SMN2 splice enh	Rab9 prom act	ELG1 genotoxic	ELG1 repair inh
N/C(=N\OC(=O)c1ccco1)c1cccc([N+](=O)[O-])c1	24µM	n	x	n	u	u
CCOc1ccccc1C(=O)Nc1nnc(SCC(=O)N2CCOCC2)s1	n	n	n	n	n	n
COc1cc(/C=C2/C(=N)N3C(=NC2=O)SN=C3S(=O)(=O)C(C)C)ccc1OS(=O)(=O)c1ccccc1	n	n	x	n	n[9.26 µM]	n
Clc1ccccc1-c1nc2nc3ccccc3nc2n1-c1ccc2c(c1)OCO2	n	n	n	n	n	14.6µM
Cc1cccc(N2CCN(C(=O)CCCCCn3c(=S)[nH]c4ccc(N5CCOCC5)cc4c3=O)CC2)c1C	n	n	x	n	n	16µM
O=C(O)c1cc(-c2c[nH]c3ccccc23)nc2ccc3ccccc3c12	1.2µM	n	n	n	n	u
O=C(NCC1CCCO1)c1cn(-c2ccccc2)nc1-c1ccccc1 (stereo not given)	6.7µM	n	x	n	n	n
Cc1ccc(OCC(=O)NCCNC(=O)c2ccc(C)nc2)cc1	n	n	x	n	n	n
Cc1ccc(-n2nc(C)c3c(C)c(CCC(=O)NCc4ccccc4Cl)c(C)nc32)cc1C	n	x	n	x	x	x
O=C(CN1C2CCCC1CC(NC(=O)C1CCCCC1)C2)NCc1ccc(F)cc1 (stereo not given)	n	n	x	n	n	12µM
CC(=O)Nc1ccc(-c2nc3ccc(NC(C)=O)cc3o2)cc1	u	2.51µM	x	2µM	u	u
N#C/C(=C\c1ccc(Cl)cc1)c1nc(-c2ccco2)cs1	u	n	n	n	n	u
COC(=O)C1=NN(C(=O)c2ccccc2)C(O)(c2ccc([N+](=O)[O-])cc2)C1 (stereo not given)	23.9µM	n	x	n	n	n
Clc1ccc(-c2nnc(-c3ccccc3)c(-c3ccccc3)n2)cc1	n	n	x	n	n	n
O=C(Nc1ccc(Oc2ccsc2C(=O)O)cc1)c1ccccc1	24µM	n	x	n	n	n
CCc1nnc(NC(=O)C23CC4CC(CC(C4)C2)C3)s1	10.7µM	u	x	u	u	u
O=S(=O)(CCSc1ccccn1)c1nc2ccccc2s1	n	n	11.2µM	n	n	n
O=C(Nc1nnc(-c2ccc(F)cc2)o1)c1ccc(S(=O)(=O)N2CCOCC2)cc1	n	n	x	n	n	7.3µM
CC(=O)C1=C(C)NC(SCC(N)=O)=C(C#N)C1CC(C)C (stereo not given)	u	n	n	n	n	n
CN(Cc1ccon1)Cc1cn(C)nc1-c1cccc(Cl)c1	5.4µM	u	x	u	u	u
CC(C)c1ccc(/C=C2\SC(=O)N(CC(=O)NC3CCS(=O)(=O)C3)C2=O)cc1 (stereo not given)	1.07µM	3.98µM	x	u	n	u
COc1ccc(-c2cc(-c3ccc(Cl)cc3)n[nH]2)c(O)c1	6.01µM	1.78µM	x	2.51µM	u	u
O=C(CCn1c(=O)c2cccn2c2cccnc21)NCc1ccc(F)cc1	n	x	x	x	x	x
O=C(Nc1ccc(-c2cn3ccccc3n2)cc1)c1ccco1	2.39µM	2.82µM	11.2µM	3.16µM	u	u
COc1ccc2cc(C(N)=O)c(=Nc3ccccc3)oc2c1	n	3.5µM	n	1.6µM	u	u
SMILES	FLuc modulator	NPC1 promoter act	SMN2 splice enh	Rab9 prom act	ELG1 genotoxic	ELG1 repair inh
COc1ccc(OC)c(CNn2c(-c3cccc(C)c3)nc3ccccc3c2=O)c1	n	n	n	n	n	18µM
CC(=O)c1cccc(NC(=O)c2nc3ccccc3nc2N2CCCCC2)c1	n	x	x	x	x	x
CCOC(=O)C1(CCCc2ccccc2)CCN(S(C)(=O)=O)CC1	n	n	x	n	n	n
Cc1ccc(S(=O)(=O)c2cnc(SCC(=O)Nc3ccc4c(c3)OCCO4)[nH]c2=O)cc1	11µM	x	n	x	x	x
CCOc1ccccc1CNC(=O)C1CCN(C(=O)c2sccc2-n2cccc2)CC1	n	n	n	n	n	13µM
CCCCC[C@]12Cc3cc(OC)c(OC)cc3C(O1)c1c(cc(C)n(-c3ccccc3)c1=O)O2	n[11.5 µM]	n[1.84 µM]	x	n[1.84 µM]	x	x
Cc1ccc(O)c(C2=Nc3ccccc3C2(C)C)c1	12µM	n	n	u	u	u
C/C(=N\NC(=O)c1cc(-c2ccc(C)s2)nc2ccccc12)c1cccnc1	0.95µM	u	x	u	n	n
CC(C)C(=O)Nc1cccc(-c2nc3ccccc3o2)c1	n	n	n	n	u	n
Cc1csc(NC(=O)CSc2nc3sc(C)c(C)c3c(=O)[nH]2)n1	n	n	n	n	n	u
Cc1cc(NC(=O)c2ccccc2NS(=O)(=O)c2c(C)c(C)cc(C)c2C)no1	n	n	n	n	n	n
CCCc1nc2ccc(NC(=O)c3ccco3)cc2c(=O)n1Cc1ccccc1Cl	n	n	n	n	n	18µM
COc1cccc(C=Nc2ccc(N3CCOCC3)cc2)c1O	12µM	n	x	n	n	n
CC1=NN(C(=O)COc2ccc(C)c(C)c2)C(O)(c2ccc(Cl)cc2)C1 (stereo not given)	n	n	n	n	n	n
Nc1nccnc1C(=O)N/N=C/c1ccco1	13µM	n	x	u	n	u
Cc1ccc(OC(C)C(=O)Nc2cc(C)on2)cc1 (stereo not given)	19µM	n	x	n	n	n
CCN(C(=O)c1ccc2c(c1)N(Cc1cccc(Cl)c1)C(=O)c1ccccc1S2=O)c1ccccc1 (stereo not given)	n	x	x	x	x	x
CCOC(=O)c1ccc(NC(=S)Nc2ccc(Cl)cn2)cc1	n	n	x	u	n	n
CCN(Cc1ccccc1)S(=O)(=O)c1ccc(C(=O)Nc2nnc(C3CC3)o2)cc1	n	n	n	n	n	12µM
CCCc1cc(COC)c(C#N)c(=O)[nH]1	x	x	n[9.22 µM]	x	x	x
O=C(N=c1nc2ccccn2s1)c1ccccc1	0.19µM	0.89µM	1.8µM	u	0.13µM	u
CCC1Sc2ccc(S(=O)(=O)CCC(=O)Nc3c(Cl)cc(OC)cc3OC)cc2NC1=O (stereo not given)	n	n	x	n	n[9.26 µM]	n
O=C(O)c1ccc(OCc2ccccc2)c(Cl)c1	x	x	n[9.22 µM]	x	x	x
CCCCOc1ccccc1C(=O)Nc1onc2c1CCCC2	n	x	n	x	x	x
COc1ccc(C2CC(C(F)(F)F)n3nc(C(=O)Nc4ccc5c(c4)OCO5)cc3N2)cc1 (stereo not given)	n	n	n	n	n	23.1µM
CCN(Cc1ccccc1)C(=O)CN1C(=O)CSc2ccc(S(=O)(=O)N(CC)CC)cc21	n	x	n	x	x	x
CCC(C)NC(=O)CNC(=O)c1nn(-c2ccc(OC)c(Cl)c2)c(=O)c2ccccc12 (stereo not given)	n	n	x	n	n	u
O=C(CCc1nnc(C2(c3ccc(Cl)cc3)CCC2)o1)N1CCCC1	17µM	u	x	u	u	u
O=C(Nc1cccc(Cl)c1Cl)c1cc(S(=O)(=O)N2CCCCC2)ccc1F	n	x	x	x	x	x

Source: PubChem BioAssay
